Measurements reported in PubChem BioAssay (NCI).
About 83,000 compounds went through this panel and 20% of them were active in at least one assay; those are over-represented in the sample as a whole.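 Values shown are percent growth following 48 h exposure of cells in 96-well plates to a single concentration of compound; below 10 was considered active.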 Unmarked numbers belong to inactive results. Calls of active or inactive are those of the source.

Experiments:
Test in all cases: NCI-60 one-dose screen, 48 h (100 = growth as untreated, 0 = no growth, -100 = all killed)
Conditions in all cases: 10 µM unless noted
HCT-15 colon = test system: HCT-15 colon
HT29 colon = test system: HT29 colon
SNB-75 CNS = test system: SNB-75 CNS
SNB-19 CNS = test system: SNB-19 CNS
U251 CNS = test system: U251 CNS
PC-3 prostate = test system: PC-3 prostate
SK-MEL-5 melanoma = test system: SK-MEL-5 melanoma
UACC-62 melanoma = test system: UACC-62 melanoma
LOX IMVI melanoma = test system: LOX IMVI melanoma
SK-MEL-28 melanoma = test system: SK-MEL-28 melanoma
SK-MEL-2 melanoma = test system: SK-MEL-2 melanoma
SN12C renal = test system: SN12C renal
UO-31 renal = test system: UO-31 renal
TK-10 renal = test system: TK-10 renal
ACHN renal = test system: ACHN renal
CAKI-1 renal = test system: CAKI-1 renal
A498 renal = test system: A498 renal
CCRF-CEM leukemia = test system: CCRF-CEM leukemia
MOLT-4 leukemia = test system: MOLT-4 leukemia
EKVX NSCLC = test system: EKVX NSCLC

Compound | growth (HCT-15 colon) | growth (HT29 colon) | growth (SNB-75 CNS) | growth (SNB-19 CNS) [%] | growth (U251 CNS) | growth (PC-3 prostate) [%] | growth (SK-MEL-5 melanoma) | growth (UACC-62 melanoma) | growth (LOX IMVI melanoma) | growth (SK-MEL-28 melanoma) | growth (SK-MEL-2 melanoma) | growth (SN12C renal) [%] | growth (UO-31 renal) | growth (TK-10 renal) | growth (ACHN renal) | growth (CAKI-1 renal) | growth (A498 renal) | growth (CCRF-CEM leukemia) | growth (MOLT-4 leukemia) | growth (EKVX NSCLC) [%]
Cc1ccc2nc(-c3ccc(C(=O)N/N=C/c4ccc([N+](=O)[O-])cc4)cc3)[nH]c2c1 | 102% | 102% | 97.1% | 104 | 107% | 98.2 | 98.5% | 97.4% | 98.8% | 112% | 116% | 106 | 86.4% | 127% | 104% | 97.4% | 82.8% | 95.3% | 93.4% | 
O=C(NCCNC(c1ccccc1)C(NCCNC(=O)c1ccccc1)c1ccccc1)c1ccccc1 (configuration not stated) | 18.8% | 36.7% | 117% | 88 | 74.7% | 70.4 | 95.7% | 85.2% | 75.6% | 103% | 45.9% |  |  | 97.5% | 7.15% (active) | 61.6% | 112% | 97.1% | 72.2% | 123
CCOC(=O)C#Cc1c(C(=O)OCC)nnn1[C@@H]1O[C@H](COC)[C@@H](OC)[C@H]1OC | -12.2% (active) | 24.9% | 72.9% | 97.9 | 102% | 92.4 | 98.3% | 93.8% | 67% | 96.3% | 92% | 82.5 | 29.2% | 11.1% | -35.3% (active) | -91.2% (active) | 99.1% | 27.7% | 58.6% | 
CC(=O)O[C@H]1CC[C@]2(C)[C@H]3CC=C4[C@@H]5CC(C)(C)CC[C@]5(C(=O)N5CCN(CCC#N)CC5)CC[C@@]4(C)[C@]3(C)CC[C@H]2C1(C)C | 20.3% | 12.4% | 53.8% | 63.2 | 12.4% | 19.5 | 7.89% (active) | 38% | 20% | 52.2% | 68.7% | 53.4 | 30.2% | 54.1% | 28.2% | 35.1% | 5.98% (active) | 27.5% | 19.7% | 
COc1ccc(C2CC(c3ccccc3)=NN2C(=O)c2cc(OC)c(OC)c(OC)c2)cc1O (configuration not stated) | 16.2% | 36% | 34.7% | 47.3 | 20.6% | 22.5 | 22.4% | 25.9% | 42.9% | 64.9% | 76.5% | 37.5 | 30.3% | 63.2% | 37.5% | 52.9% | 17.3% | 17.9% | 18.9% | 
Cn1c(C#N)ccc1-c1ccc(F)c(NC(=O)c2ccc(F)cc2)c1 | 66.6% | 47.5% | 71.4% | 84.1 | 73.4% | 80.9 | 75.9% | 60.8% | 69.8% | 86.5% | 60.3% | 82.2 | 64% | 86% | 84.4% | 73.9% | 73.3% | 68.8% | 47.6% | 
CCOC(=O)/C=C1\S/C(=N\Nc2cc(=O)[nH]c3ccc(Br)cc23)N(c2ccccc2)C1=O | 42.3% | 104% | 80.4% | 90.4 | 77.1% | 44.1 | 98.3% | 78.6% | 90.6% | 95.3% | 99.3% | 78.9 | 60.1% | 90.8% | 73% | 69.9% | 95.6% |  | 21.4% | 
COc1cc(/C=N/NC(=O)c2ccc(-n3cc(-c4ccccc4)nn3)cc2)cc(OC)c1OC | 76.2% | 47.8% | 71.6% | 58.9 | 48.4% | 47.5 | 57.2% | 9.86% (active) | 36.3% | 53.3% | 98% | 80 | 88.2% | 99.2% | 70.7% | 65.3% | 71.1% | 55.1% | 78.3% | 
Cc1c(O)cc(-c2cnc(N/N=C/c3ccccc3)s2)c(O)c1C | 79.1% | 104% | 98% | 105 | 97.9% | 69.7 | 85.8% | 81.9% | 79.9% | 92.2% | 104% | 95.6 | 79.9% | 129% | 99.4% | 91.7% | -20.4% (active) | 8.48% (active) | 9.73% (active) | 
C=CC(CC(c1ccccc1)(c1ccccc1)c1ccccc1)N(CC)CC (configuration not stated) | 41.4% | 16.2% | 68.1% | 98.3 | 62% | 44.9 | 13.5% | 44.2% | 71.6% | 61.6% | 93.7% | 71.4 | 43.2% | 73.6% | 85.8% | 65.6% | 66.3% | 53.5% | 56.2% | 
O=C1Nc2ccccc2/C1=N/N1C(=O)CN(CCCl)C1=O | 105% | 99.1% | 86.8% | 97.1 | 102% | 99 | 97.5% | 90.5% | 100% | 111% | 103% |  | 86% | 102% | 107% | 89.1% | 95.6% | 99.3% | 99.9% | 102
COc1ccc(-c2cn(Cc3cc4ccccc4s3)nn2)cc1OCCN1CCCCC1 | 59.4% | 20.1% | 83.8% | 86.3 | 74.5% | 68.4 | 42.8% | 83.8% | 48.9% | 75.8% | 90.8% |  | 37.2% | 90.1% | 89.4% | 78.9% | -1.93% (active) | 62.2% | 53% | 84.3
Clc1cccc(C2Cc3cnccc3-c3[nH]c4ccncc4c32)c1 (configuration not stated) | 25.2% | 40.9% | 73.6% | 53.9 | 36.9% | 21.1 | -60.2% (active) | 36.5% | 39.7% | 62.7% | 61% |  | 39.1% | 53.3% | 42.1% | 50.8% | 39% | 49.7% | 9.28% (active) | 42.9
Cc1ncc(C(=O)Nc2ccc(CN3CCN(C)CC3)c(C(F)(F)F)c2)cc1C#Cc1cnc(N)c2ccc(C#N)cc12 | -77.4% (active) | -6.14% (active) | -11.5% (active) | 52 | 19.9% | 11.7 | -79.7% (active) | -8.26% (active) | -90% (active) | -55.9% (active) | -6.37% (active) | 10.4 | -24.4% (active) | 4.43% (active) | -79.6% (active) | -72.6% (active) | -41% (active) | 3.7% (active) | 8.65% (active) | 
Clc1ccc(-c2nc(C(Cl)Cl)nc3cc(-c4ccccc4)nn23)cc1 | 8.19% (active) | 5.93% (active) | -13.1% (active) | 25.2 | 7% (active) | 41.2 | 82.2% | 79.8% | 78.5% | 47.9% | 84.5% | 65.1 | 47.3% | 36.8% | -52.8% (active) | -15.8% (active) | -15.8% (active) | 53.4% | 31.7% | 
COc1ccc(CNc2ccc3nc(NC(=O)CN4CCCCCC4)sc3c2)cc1 | 70.9% | 60.6% | 131% | 96.1 | 85.4% | 65.8 | 67.8% | 73.8% | 78.5% | 101% | 85.4% | 87.3 | 80.6% | 117% | 89.8% | 85.2% | 90.3% | 58.6% | 61.1% | 
